# ADAM10 inh: ADAM10 inhibition, QFRET primary screen | O14672 | recombinant ADAM10, EDANS/DABCYL FRET peptide cleavage, 3 h | inhibition, % at 7 µM | 370,000 compounds, 0.62% hits | AID 720582;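 active = inhibition above a per-campaign cutoff equal to the mean of compounds falling between control-based bounds plus 3 SD, cut at about 20% in these data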;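 also: 0% = DMSO wells while the 100% control is not disclosed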
# V-ATPase pHluor: yeast V-ATPase proton transport regulation by pHLuorin | S. cerevisiae, pHLuorin cytosolic pH fluorescence | response, % at 10 µM | 350,000 compounds, 0.37% hits | AID 504577; in the data active = response mostly above about 7.3%, no sharp cut-off; inactive = mostly below about 5.4%; also: actives read high
# proKLK7 act: activates the human kallikrein-7 zymogen | P49862 | purified proKLK7, EDANS-DABCYL substrate fluorescence; 100% is mature enzyme control, 0% vehicle | activation, % at 7 µM | 370,000 compounds, 0.9% hits;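 active = activation above the mean of all tested compounds plus 3 SD, computed per campaign excluding outliers beyond control limits, cut at about 13% in these data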
# Target sequence (P49862 whole entry, looked up): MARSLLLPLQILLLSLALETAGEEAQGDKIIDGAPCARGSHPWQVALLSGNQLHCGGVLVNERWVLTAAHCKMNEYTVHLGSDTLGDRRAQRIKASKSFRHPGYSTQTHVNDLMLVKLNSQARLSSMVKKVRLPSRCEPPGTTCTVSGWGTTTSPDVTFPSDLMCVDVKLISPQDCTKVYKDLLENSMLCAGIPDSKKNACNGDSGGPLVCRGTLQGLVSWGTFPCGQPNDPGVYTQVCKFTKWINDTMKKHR
# ADAM17 inh: inhibits human ADAM17. P78536. recombinant ADAM17, EDANS/DABCYL FRET peptide cleavage. inhibition, % at 6.95 µM. 370,000 compounds, 0.83% hits. AID 720648;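 active = inhibition above the mean of compounds lying between control limits plus 3 SD, set per campaign, cut at about 8.5% in these data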;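 also: 0% = DMSO-only wells as the low control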
# ADAM10 counter: ADAM10 inhibition, counter-screen for ADAM17 exosite hits. shares compounds with ADAM17 inh. recombinant ADAM10, EDANS/DABCYL FRET peptide cleavage, 3 h. inhibition, % at 6.95 µM. 2,900 compounds, 47% hits. AID 743256;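 active = mean inhibition over the triplicate runs exceeds the activity threshold set in the earlier primary screen, cut at about 20% in these data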;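 also: 0% = DMSO wells and 100% = marimastat wells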
# ADAM17 confirm: confirmation of inhibitors of human ADAM17; shares compounds with ADAM17 inh; recombinant ADAM17, EDANS/DABCYL QFRET peptide cleavage; inhibition, % at 6.95 µM; 2,900 compounds, 65% hits;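 active = mean inhibition across replicates above the hit cutoff set in the primary screen, cut at about 8.5% in these data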;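 also: 0% = DMSO wells and 100% = marimastat wells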
# Numbers without * were called inactive; . = not tested or not shown. A selection: hits, their analogues and other compounds. The true share with any hit is near 2.3%.
SMILES,ADAM10 inh,V-ATPase pHluor,proKLK7 act,ADAM17 inh,ADAM10 counter,ADAM17 confirm
CCCCCCCCN1C(=O)[C@@H](CC(=O)NCCCOCCCC)C[C@@]2(C(=O)OC)C1=C[C@H](C(C)C)O[C@@H]2C1CC1,5.1,.,0.5,0.3,.,.
CCN(C)C(=O)CN1C(=O)C2CCCCN2C(=O)c2ccccc21 (stereo not given),-14.5,.,-0.1,3.3,.,.
COC(=O)C1=C(C)N(Cc2ccccc2C(F)(F)F)C(=NCc2ccccc2C(F)(F)F)NC1c1ccc(Cl)cc1 (stereo not given),-3.8,.,-0.7,-0.2,.,.
Cc1ccc(Cn2cc(CN3[C@H](CC(C)C)COc4cc(Br)ccc4S3(=O)=O)nn2)cc1,4.9,.,0.3,-0.5,.,.
COC(=O)c1ccc(CCc2cc(O)ccc2O)cc1,.,1.5,.,.,.,.
CCC(C)[C@H]1CNC(=S)N1CCc1cccc2ccccc12 (stereo not given in full),5.7,2.4,0.6,12.7*,5.4,2.8
C=C(C)CN1CCN(S(=O)(=O)c2ccc(C)c(N(C)S(=O)(=O)c3ccc(C)cc3)c2C)CC1,6.5,6.6,0.0,10.4*,14.4,11.2*
COc1ccc(Cc2nnc(N/N=C/c3ccc(O)cc3)[nH]c2=O)cc1OC,9.1,2.3,0.3,9.3*,2.7,5.3
CCCCCN1CCCCC(NC(=O)Cc2ccccc2)C1=O (stereo not given),-1.4,.,0.2,-2.4,.,.
Cc1cccc(Nc2nc(N)c([N+](=O)[O-])c(NCc3ccccc3)n2)c1,13.3,-1.6,-0.6,9.2*,10.4,5.5
CNC(=O)C1CC(=O)N/C(=N/N=C(\C)c2cccs2)S1 (stereo not given),8.2,0.9,0.1,10.0*,18.3,13.5*
O=C(NC1=NCCS1)c1cc(-c2cccnc2)nc2ccccc12,-0.5,-2.6,-0.1,-1.8,.,.
COC(=O)c1ccc(CCc2cc(O)c(Br)cc2O)cc1,-0.4,0.2,1.7,8.9*,-1.9,-1.1
CCc1ccc(OC)c(S(=O)(=O)Nc2ccc(Cc3ccncc3)cc2)c1,11.6,-2.3,0.3,9.2*,11.6,8.6
Nc1ccc2c(c1)Cc1cc(Cl)c(Cl)cc1-2,-10.9,0.4,-0.2,0.5,.,.
COc1cccc(C2c3c(ncn(-c4ccccc4)c3=N)Oc3ccc4ccccc4c32)c1OC (stereo not given),-3.0,.,.,-2.0,.,.
O=C(Nc1cccc(-n2cccn2)c1)C1CCCN(Cc2ccccc2F)C1 (stereo not given),-2.9,5.8,0.3,11.4*,-8.7,-0.6
Cc1ccc(C)c(NC(=O)c2cccc(Oc3ccc([N+](=O)[O-])cc3Cl)c2)c1,18.9,15.9,1.1,9.0*,29.2*,15.7*
COc1ccc2oc(=O)c(C(=O)N3CCN(c4ccccc4)CC3)cc2c1,-27.4,-0.6,1.1,-12.0,.,.
COc1cc2c(c(O)c1OC)-c1c(cc(OC)c(OC)c1OC)C[C@@H](C)[C@@H](C)C2,-2.0,-0.1,-0.5,8.8*,12.6,7.3
CS(=O)(=O)NCc1nnc(SCC(=O)NC2CCCCC2)n1-c1ccc(F)cc1,9.6,2.7,-0.1,9.1*,-0.6,5.3
COC(=O)[C@]12CCCCC=C1N(Cc1ccc3c(c1)OCO3)C(=O)[C@H](CC(=O)NCc1cccc3ccccc13)C2,19.0,.,0.2,8.9*,33.3*,22.3*
Cc1cc(NC(=O)CSc2cc(Cl)ccc2Cl)n(-c2ccccc2)n1,17.5,4.3,-0.2,9.2*,5.1,3.9
Cc1c(Cl)cccc1NC(=S)NCCC(c1ccccc1)c1ccccc1,15.1,0.7,0.5,9.2*,20.8*,10.0*
CCOC(=O)c1c(NC(=O)Cn2nc(C(F)F)cc2C(F)F)sc(C)c1C,18.1,3.1,0.7,9.1*,17.6,12.3*

# Screening data as filed in PubChem BioAssay.
